Many of the other results were omitted from the sample, so the strongest signals are more common in it than they were.
What was measured:
Assay in all cases: glycan array binding signal (z-score within array); higher = stronger binding
Conditions in all cases: glycan notation: IUPAC condensed, linker removed
[1] = target: GlcNAc(a1-4)Gal(b1-4)GlcNAc(b1-3)Gal(b1-4)[Fuc(a1-3)]GlcNAc(b1-3)Gal(b1-4)[Fuc(a1-3)]GlcNAc
Outline: (§1)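 The Consortium for Functional Glycomics database supplied 3228 glycan arrays, of which those lacking an available protein sequence were dropped. The binding signal, a within-array Z-score, was averaged across arrays of the same protein sequence and across linkers. Negative scores can be read as non-binding.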

[2] = target: GlcNAc(b1-3)Gal(b1-4)GlcNAc(b1-2)[GlcNAc(b1-3)Gal(b1-4)GlcNAc(b1-6)]Man(a1-6)[GlcNAc(b1-3)Gal(b1-4)GlcNAc(b1-2)Man(a1-3)]Man(b1-4)GlcNAc(b1-4)GlcNAc
Outline: as §1

[3] = target: GlcNAc(b1-3)Gal(b1-4)GlcNAc(b1-3)Gal(b1-4)GlcNAc(b1-3)Gal(b1-4)GlcNAc(b1-3)Gal(b1-4)GlcNAc(b1-2)[GlcNAc(b1-3)Gal(b1-4)GlcNAc(b1-3)Gal(b1-4)GlcNAc(b1-3)Gal(b1-4)GlcNAc(b1-3)Gal(b1-4)GlcNAc(b1-6)]Man(a1-6)[GlcNAc(b1-3)Gal(b1-4)GlcNAc(b1-3)Gal(b1-4)GlcNAc(b1-3)Gal(b1-4)GlcNAc(b1-3)Gal(b1-4)GlcNAc(b1-2)Man(a1-3)]Man(b1-4)GlcNAc(b1-4)[Fuc(a1-6)]GlcNAc
Outline: as §1

[4] = target: GlcNAc(b1-3)[GlcNAc(b1-6)]Gal(b1-4)GlcNAc
Outline: as §1

[5] = target: GlcNAc(b1-3)[GlcNAc(b1-6)]GlcNAc
Outline: as §1

[6] = target: GlcNAc(b1-4)Gal(b1-4)GlcNAc
Outline: as §1

[7] = target: Man(a1-2)Man(a1-3)[Man(a1-2)Man(a1-6)]Man(a1-6)[Man(a1-2)Man(a1-2)Man(a1-3)]Man(b1-4)GlcNAc(b1-4)GlcNAc
Outline: as §1

[8] = target: Man(a1-2)Man(a1-3)[Man(a1-3)[Man(a1-6)]Man(a1-6)]Man(b1-4)GlcNAc(b1-4)GlcNAc
Outline: as §1

[9] = target: Man(a1-2)Man(a1-3)[Man(a1-6)]Man(a1-6)[Man(a1-2)Man(a1-3)]Man(b1-4)GlcNAc(b1-4)GlcNAc
Outline: as §1

[10] = target: Man(a1-3)[Man(a1-6)]Man(a1-6)[Man(a1-3)]Man(b1-4)GlcNAc(b1-4)GlcNAc
Outline: as §1

[11] = target: Neu5Ac(a2-3)Gal(b1-4)GlcNAc(b1-3)Gal(b1-4)GlcNAc(b1-3)Gal(b1-4)GlcNAc(b1-2)Man(a1-3)[Neu5Ac(a2-3)Gal(b1-4)GlcNAc(b1-3)Gal(b1-4)GlcNAc(b1-3)Gal(b1-4)GlcNAc(b1-2)Man(a1-6)]GalNAc
Outline: as §1

[12] = target: Neu5Ac(a2-3)Gal(b1-4)GlcNAc(b1-6)[Neu5Ac(a2-3)Gal(b1-3)]GalNAc
Outline: as §1

[13] = target: Neu5Ac(a2-3)Gal(b1-4)[Fuc(a1-3)]GlcNAc
Outline: as §1

[14] = target: Neu5Ac(a2-3)Gal(b1-4)[Fuc(a1-3)]GlcNAc(b1-3)GalNAc
Outline: as §1

[15] = target: Neu5Ac(a2-3)Gal6S(b1-4)[Fuc(a1-3)]GlcNAc
Outline: as §1

Neu5Ac(a2-6)Gal = target: Neu5Ac(a2-6)Gal
Outline: as §1

[16] = target: Neu5Ac(a2-6)Gal(b1-4)GlcNAc(b1-2)Man(a1-6)Man(b1-4)GlcNAc(b1-4)GlcNAc
Outline: as §1

[17] = target: Neu5Ac(a2-6)Gal(b1-4)GlcNAc(b1-2)Man(a1-6)[Gal(b1-4)GlcNAc(b1-2)Man(a1-3)]Man(b1-4)GlcNAc(b1-4)GlcNAc
Outline: as §1

[18] = target: Neu5Ac(a2-6)Gal(b1-4)GlcNAc(b1-2)Man(a1-6)[GlcNAc(b1-2)Man(a1-3)]Man(b1-4)GlcNAc(b1-4)GlcNAc
Outline: as §1

[19] = target: Neu5Ac(a2-6)Gal(b1-4)GlcNAc(b1-6)GalNAc
Outline: as §1

[20] = target: Neu5Ac(a2-6)Gal(b1-4)GlcNAc(b1-6)[Gal(b1-3)]GalNAc
Outline: as §1

Neu5Ac(a2-8)Neu5Ac = target: Neu5Ac(a2-8)Neu5Ac
Outline: as §1

[21] = target: Neu5Gc(a2-3)Gal(b1-3)GlcNAc
Outline: as §1

B1: XL-35 (Xenopus laevis) (protein)
chain: MLVHILLLLVTGGLSQSCDPVVIVASKNMVKQLDCDKFRNCKEIKDSNEEAQDGIYTLTSPDGISYQTFCDMTTNGGGWTLVASVHENNMAGKCTIGDRWSSQQGNRADYPEGDGNWANYNTFGSAGGATSDDYKNPGYYDIEAYNLGVWHVPNKTPLSVWRNSSLQRYRTTDGILFKHGGNLFSLYRIYPVKYGIGSCSKDSGPTVPVVYDLGSANLTASFYSPGFRSQFTPGYIQFRPINTEKAALALCPGMKMESCNVEHVCIGGGGYFPEADPRQCGDFAAYDFNGYGTKKFNSAGIEITEAAVLLFYL
- glycan array binding signal (z-score) [1]: 1.05
- glycan array binding signal (z-score) [2]: 0.95
- glycan array binding signal (z-score) [3]: 0.094
- glycan array binding signal (z-score) [4]: -0.01
- glycan array binding signal (z-score) [5]: -0.058
- glycan array binding signal (z-score) [6]: 4.54
- glycan array binding signal (z-score) [7]: -0.156
- glycan array binding signal (z-score) [8]: -0.086
- glycan array binding signal (z-score) [9]: -0.092
- glycan array binding signal (z-score) [10]: 0.065
- glycan array binding signal (z-score) [11]: 0.335
- glycan array binding signal (z-score) [12]: -0.518
- glycan array binding signal (z-score) [13]: -0.21
- glycan array binding signal (z-score) [14]: 0.775
- glycan array binding signal (z-score) [15]: -0.241
- glycan array binding signal (z-score) (Neu5Ac(a2-6)Gal): -0.04
- glycan array binding signal (z-score) [16]: -0.2
- glycan array binding signal (z-score) [17]: -0.115
- glycan array binding signal (z-score) [18]: 0.009
- glycan array binding signal (z-score) [19]: -0.112
- glycan array binding signal (z-score) [20]: 0.356
- glycan array binding signal (z-score) (Neu5Ac(a2-8)Neu5Ac): -0.216
- glycan array binding signal (z-score) [21]: -0.235
